Inconclusive results are not listed. The source made the active and inactive calls. Calls follow the shape of the dose curve; as a rule, active = well fitted cell-killing curve with a large enough effect; inconclusive = small, poorly fitted or top-dose-only effect, or effect the other way; inactive = flat fitted curve, though single readings scatter.
Tests used:
Test in all cases: Primary qHTS to identify gynecologic anti-cancer compounds using libraries of approved drugs and bioactive compounds (AID 1345084); also: nearly all actives have a fitted effect of over 55% in size
Conditions in all cases: Gynecologic cancer cell panel viability, ATPlite luminescence, 48 h; series mostly up to 57.5 µM
[1] = tested on: OV90
Method in brief: (§1)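 In this quantitative HTS, cell killing is estimated from loss of ATP-dependent luciferase light. Cells see five compound concentrations over a 48 h exposure.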

[2] = tested on: PA-1
Method in brief: as §1

[3] = tested on: SKOV3
Method in brief: as §1

[4] = tested on: Tov-21-G
Method in brief: as §1

[5] = tested on: Tov112D
Method in brief: as §1
% is scaled to controls: 0 for no effect and ±100 for the full control effect; potency is read from the fitted curve at half-maximal effect.

Cc1cc(OCc2nc(-c3ccccc3Cl)cs2)ccc1OCC(=O)O
inactive: Potency [1] | Potency [2] | Potency [3] | Potency [4] | Potency [5]

CC1OC(OC2C(C)OC(OC3C(O)C(CO)OC(O[C@H]4CC[C@@]5(C)C(CC[C@]6(C)C5CC=C5C7[C@@H](C)[C@H](C)CC[C@]7(C(=O)O)CC[C@]56C(=O)O)C4(C)C)C3O)C(O)C2O)C(O)C(O)C1O (stereo not given in full)
inactive: activity change, negative = cytotoxicity [1] 0.765% [at 11.6 µM] | activity change, negative = cytotoxicity [2] -0.273% [at 11.6 µM] | activity change, negative = cytotoxicity [3] -6.75% [at 11.6 µM] | activity change, negative = cytotoxicity [4] -0.483% [at 11.6 µM] | activity change, negative = cytotoxicity [5] 2.5% [at 11.6 µM]

O=[N+]([O-])c1cn2c(n1)OCC(OCc1ccc(OC(F)(F)F)cc1)C2 (stereo not given)
inactive: Potency [1] | Potency [2] | Potency [3] | Potency [4] | Potency [5]

CC1(C)CCC2(C(=O)OC3OCC(O)C(O)C3O)CCC3(C)C(=CCC4C5(C)CC(O)C(OC6OC(COC7OCC(O)C(O)C7O)C(O)C(O)C6O)C(C)(C)C5CCC43C)C2C1 (stereo not given)
inactive: activity change, negative = cytotoxicity [1] 4.98% [at 11.6 µM] | activity change, negative = cytotoxicity [2] 14.1% [at 11.6 µM] | activity change, negative = cytotoxicity [3] 12.7% [at 11.6 µM] | activity change, negative = cytotoxicity [4] 8.15% [at 11.6 µM] | activity change, negative = cytotoxicity [5] 7.12% [at 11.6 µM]

CC1OC(OC2C(CO)OC(OCC3OC(OC(=O)C45CCC(C)(C)CC4C4=CCC6C7(C)CCC(OC8OC(CO)C(O)C(OC9OC(CO)C(O)C(O)C9O)C8O)C(C)(C)C7CCC6(C)C4(C)CC5)C(O)C(O)C3O)C(O)C2O)C(O)C(O)C1OC1OC(CO)C(O)C(O)C1O (stereo not given)
inactive: activity change, negative = cytotoxicity [1] 6.18% [at 6.55 µM] | activity change, negative = cytotoxicity [2] 2.62% [at 6.55 µM] | activity change, negative = cytotoxicity [3] 13.6% [at 6.55 µM] | activity change, negative = cytotoxicity [4] 3.67% [at 6.55 µM] | activity change, negative = cytotoxicity [5] -6.51% [at 6.55 µM]

CC(=O)O[C@@H]1[C@@H](O)[C@H](C)O[C@@H](O[C@H]2[C@@H]3C=CO[C@@H](O[C@@H]4O[C@H](CO)[C@@H](O)[C@H](O)[C@H]4O)[C@@H]3[C@@]3(CO)O[C@@H]23)[C@@H]1OC(=O)/C=C/c1ccccc1
inactive: Potency [1] | Potency [2] | Potency [3] | Potency [4] | Potency [5]

C[C@@H]1O[C@@H](OC[C@H]2O[C@@H](OC(CCCCc3ccc(O)cc3)CCc3ccc(O)cc3)[C@H](O)[C@@H](O)[C@@H]2O)[C@H](O)[C@H](O)[C@H]1O (stereo not given in full)
inactive: Potency [1] | Potency [2] | Potency [3] | Potency [4] | Potency [5]

CC1=CC2/C=C(\C)CC[C@@H](O)[C@@H](O)[C@@H]3O[C@@H]3C(=O)[C@]23C(=O)N[C@@H](CC(C)C)[C@@H]3[C@@H]1C (stereo not given in full)
inactive: Potency [1] | Potency [2] | Potency [3] | Potency [4] | Potency [5]

COc1cc(C(=O)O)ccc1OC1OC(CO)C(O)C(O)C1O (stereo not given)
inactive: Potency [1] | Potency [2] | Potency [3] | Potency [4] | Potency [5]

C[C@@H]([C@@H](O)c1ccc(O)cc1)N1CCC(O)(c2ccccc2)CC1
inactive: Potency [1] | Potency [2] | Potency [3] | Potency [4] | Potency [5]

C[C@H](O)[C@H](O)/C=C/c1cccc(O)c1CO
inactive: Potency [1] | Potency [2] | Potency [3] | Potency [4] | Potency [5]

COc1ccc(-c2nc(-c3ccc(-c4cccc(Cl)c4)o3)[nH]c2-c2ccc(OC)cc2)cc1
inactive: Potency [1] | Potency [2] | Potency [3] | Potency [4] | Potency [5]

CC(NC(=O)C(O)C(C)C)C(=O)NC1C(=O)N(C)CCc2ccccc21 (stereo not given)
inactive: Potency [1] | Potency [2] | Potency [3] | Potency [4] | Potency [5]

CC1=C2C3OC(=O)C(C)C3(O)CCC2(C)CCC1O (stereo not given)
inactive: Potency [1] | Potency [2] | Potency [3] | Potency [4] | Potency [5]

C[C@@H]1C[C@@H]([C@@H](O)C(C)(C)O)O[C@H]2C[C@@]3(C)C(=C12)C[C@H](O)[C@H]1[C@@]2(C)CCC(=O)C(C)(C)C2CC[C@@]13C (stereo not given in full)
inactive: Potency [1] | Potency [2] | Potency [3] | Potency [4] | Potency [5]

CC(C)CN(C[C@@H](O)[C@H](Cc1ccccc1)NC(=O)O[C@@H]1CO[C@H]2OCC[C@H]21)S(=O)(=O)c1ccc(N)cc1
inactive: Potency [1] | Potency [2] | Potency [3] | Potency [4] | Potency [5]

CCOc1ccc(S(=O)(=O)n2c(C)nc3ccccc32)cc1
inactive: Potency [1] | Potency [2] | Potency [3] | Potency [4] | Potency [5]

CC(=O)N[C@H]1[C@H](O[C@H]2CC[C@@]3(C)C(CC[C@]4(C)C3CC=C3[C@@H]5CC(C)(C)CC[C@]5(C(=O)OC5OCC(O)C(O)C5O)CC[C@]34C)C2(C)C)O[C@H](COC2OC(C)C(O)C(OC3OC(C)C(O)C(O)C3O)C2O)[C@@H](O)[C@@H]1O (stereo not given in full)
inactive: activity change, negative = cytotoxicity [1] 3.41% [at 11.6 µM] | activity change, negative = cytotoxicity [2] 5.97% [at 11.6 µM] | activity change, negative = cytotoxicity [3] 2.42% [at 11.6 µM] | activity change, negative = cytotoxicity [4] 2.63% [at 11.6 µM] | activity change, negative = cytotoxicity [5] 7.32% [at 11.6 µM]

O=C(CN1C(=O)C2(CCCC2)NCC1c1cc(F)cc(F)c1)Nc1ccc2c(c1)CC1(C2)C(=O)Nc2ncccc21 (stereo not given)
inactive: Potency [1] | Potency [2] | Potency [3] | Potency [4] | Potency [5]

C=C[C@H]1CN2CC[C@H]1C[C@@H]2C(O)c1ccnc2ccc(OC)cc12 (stereo not given in full)
inactive: Potency [1] | Potency [2] | Potency [3] | Potency [4] | Potency [5]

C/C=C/C=C/[C@@H]1O[C@](O)([C@H](CC)C(=O)NC/C=C/C=C(\C)[C@@H](OC)[C@@H](C)C2OC(/C=C/C=C/C=C(\C)C(=O)c3c(O)cc[nH]c3=O)[C@H](O)[C@@H]2O)[C@H](O)[C@H](O)C1(C)C (stereo not given in full)
inactive: Potency [1] | Potency [2] | Potency [3] | Potency [4] | Potency [5]

C[C@H](C(=O)NC1CCCC1)N(C(=O)Cn1nnc(-c2ccc3c(c2)OCO3)n1)C1CCCCC1
inactive: Potency [1] | Potency [2] | Potency [3] | Potency [4] | Potency [5]

COc1ccc([C@@]2(O)c3c(ccc(CC=C(C)C)c3O)NC(=O)[C@@H]2OC)cc1
inactive: Potency [1] | Potency [2] | Potency [3] | Potency [4] | Potency [5]

CC1CCC2(C(=O)O)CCC3(C)C(=CCC4C5(C)CCC(OC(=O)/C=C/c6ccccc6)C(C)(C)C5CCC43C)C2C1C (stereo not given)
inactive: Potency [1] | Potency [2] | Potency [3] | Potency [4] | Potency [5]

COC(=O)C1=CO[C@@H](O)C2C(CO)=CCC12 (stereo not given in full)
inactive: Potency [1] | Potency [2] | Potency [3] | Potency [4] | Potency [5]

CC1(C)CCCC2(C)C(CO)C(CO)=CCC12 (stereo not given)
inactive: Potency [1] | Potency [2] | Potency [3] | Potency [4] | Potency [5]

Cc1cc(=O)oc2c(C=O)c(O)ccc12
inactive: Potency [1] | Potency [2] | Potency [3] | Potency [4] | Potency [5]

COC(=O)c1ccccc1O[C@@H]1O[C@H](CO)[C@@H](O)[C@H](O)[C@H]1O[C@@H]1O[C@@H](C)[C@H](O)[C@@H](O)[C@H]1O
inactive: Potency [1] | Potency [2] | Potency [3] | Potency [4] | Potency [5]

CC1(C)CC[C@]2(C(=O)O[C@@H]3O[C@H](CO)[C@@H](O)[C@H](O)[C@H]3O)CC[C@]3(C)C(=CCC4[C@@]5(C)CC[C@H](O[C@@H]6O[C@H](C(=O)O)[C@@H](O)[C@H](O)[C@H]6O)C(C)(C)C5CC[C@]43C)C2C1 (stereo not given in full)
inactive: activity change, negative = cytotoxicity [1] -4.22% [at 11.6 µM] | activity change, negative = cytotoxicity [2] 9.38% [at 11.6 µM] | activity change, negative = cytotoxicity [3] 0% [at 11.6 µM] | activity change, negative = cytotoxicity [4] 5.62% [at 11.6 µM] | activity change, negative = cytotoxicity [5] 11.2% [at 11.6 µM]

OC[C@H]1O[C@@H](OCCc2ccc(O)cc2)[C@H](O[C@@H]2OC[C@](O)(CO)[C@H]2O)[C@@H](O)[C@@H]1O
inactive: Potency [1] | Potency [2] | Potency [3] | Potency [4] | Potency [5]

Nc1nc2c(ncn2[C@@H]2O[C@@H]3COP(=O)(O)O[C@H]3[C@H]2O)c(=O)[nH]1
inactive: Potency [1] | Potency [2] | Potency [3] | Potency [4] | Potency [5]

O=C(O)c1cccc(S(=O)(=O)N2CCc3ccccc3C2)c1
inactive: Potency [1] | Potency [2] | Potency [3] | Potency [4] | Potency [5]

CC(C(O)/C=C/C(C)(C)O)C1CCC2(C)C3C(=O)C=C4C(CCC(O)C4(C)C)C3(C)CCC12C (stereo not given)
inactive: Potency [1] | Potency [2] | Potency [3] | Potency [4] | Potency [5]

CC(O)CCC1C(CO[C@@H]2O[C@H](CO)[C@@H](O)[C@H](O)[C@H]2O)CC(O)CC1(C)C (stereo not given in full)
inactive: Potency [1] | Potency [2] | Potency [3] | Potency [4] | Potency [5]

NC1CCCCN(c2c(F)cc3c(=O)c(C(=O)O)cn(C4CC4)c3c2Cl)C1 (stereo not given)
inactive: Potency [1] | Potency [2] | Potency [3] | Potency [4] | Potency [5]

C=C1OC2CC(C(=O)O)C=CC2NC1=O (stereo not given)
inactive: Potency [1] | Potency [2] | Potency [3] | Potency [4] | Potency [5]

CC(=O)O[C@@H](CO[C@@H]1O[C@H](CO)[C@H](O)[C@H](O)[C@H]1O)[C@]1(C)C=C2CC[C@@H]3C(C)(C)[C@@H](O)CC[C@@]3(C)[C@@H]2CC1
inactive: Potency [1] | Potency [2] | Potency [3] | Potency [4] | Potency [5]

CC1OC(OC2CCC3(C)C(CCC4(C)C3CC=C3C5CC(C)(C)CCC5(C(=O)OC5OC(CO)C(O)C(O)C5O)CCC34C(=O)O)C2(C)C)C(O)C(O)C1O (stereo not given)
inactive: Potency [1] | Potency [2] | Potency [3] | Potency [4] | Potency [5]

C=C[C@H]1[C@H](O[C@@H]2O[C@H](CO)[C@@H](O)[C@H](O)[C@H]2O)OC=C(C(=O)OC)[C@H]1C[C@@H]1c2cc(O)c(O)cc2CCN1C(C)=O
inactive: Potency [1] | Potency [2] | Potency [3] | Potency [4] | Potency [5]

CCCn1c(=O)c2[nH]c(-c3ccc(OCC(=O)O)cc3)nc2n(CCC)c1=O
inactive: Potency [1] | Potency [2] | Potency [3] | Potency [4] | Potency [5]

CC1=C(C(=O)O)/C(=C\CO[C@@H]2O[C@H](CO)[C@@H](O)[C@H](O)[C@H]2O)C(OC(=O)/C=C/c2ccc(O)cc2)C1 (stereo not given in full)
inactive: Potency [1] | Potency [2] | Potency [3] | Potency [4] | Potency [5]

CC1(C)[C@@H](O)CC[C@]2(C)[C@H]3CC=C4[C@@H]5C[C@](C)(C(=O)O)CC[C@]5(C)CC[C@@]4(C)[C@]3(C)CC[C@@H]12
inactive: Potency [1] | Potency [2] | Potency [3] | Potency [4] | Potency [5]

CC(C)[C@H]1CC[C@@]2(O)COC(=O)[C@H]2[C@@H]1/C=C(\CO)C(=O)O
inactive: Potency [1] | Potency [2] | Potency [3] | Potency [4] | Potency [5]

COc1c/c(=C2\C=c3ccccc3=N2)[nH]/c1=C\c1[nH]c(C)cc1C
active: Potency [1] 2.24 µM | Potency [2] 2 µM | Potency [3] 10 µM | Potency [4] 14.1 µM | Potency [5] 3.55 µM
